# Data as given in PubChem BioAssay (NCI).
# This is part of a sample that, as a whole, favours compounds with a hit. Of some 83,000 tested, about 20% had one in any assay.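 In brief: 96-well plates, 48 h treatment, single concentration, percent growth endpoint.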 Unmarked numbers belong to inactive results. Active and inactive are the calls of the source. Rule for the calls: active = growth percent below 10; inactive = the rest.
# Test system: MDA-MB-468 breast
# Assay: NCI-60 one-dose screen, 48 h (100 = growth as untreated, 0 = no growth, -100 = all killed)
# Conditions: 10 µM unless noted
row,Structure (SMILES),growth
1,CN1C(=O)C(=Cc2cn(Cc3ccccc3)c3ccccc23)C(=O)N(C)C1=O,-49.5% (active)
2,C[C@@]1(CCCCCCCCCc2ccc(O)cc2)C[C@]2(C)OC(=O)C[C@@H]2OO1,64.8%
3,O=C([O][Hg][CH2]C1OCCOC1[CH2][Hg][O]C(=O)c1ccccc1)c1ccccc1 (centres undefined),-81.5% (active)
4,COC1OC(CO)C(O)C(O)[CH]1[Hg][O]C(C)=O (centres undefined),72.2%
5,CNCc1cccnc1,110%
6,CN1CCC(O)(c2ccc(F)cc2)C(C(=O)c2ccc(F)cc2)C1 (centres undefined),44.2%
7,CCOP(=O)(OCC)Oc1ccc(Sc2ccc(OP(=O)(OCC)OCC)cc2)cc1,107%
8,COc1cc(N(CCCl)CCCl)ccc1C=Nc1ccccc1C(=O)O,63.3%
9,CC1(C)N=C(N)N=C(N)N1c1ccc(CCCCc2ccc(S(=O)(=O)F)cc2)cc1,-3.5% (active)
10,CC(C)=CCc1c2c(c(O)c3c1O[C@]14C(=C[C@@H]5C[C@H]1C(C)(C)O[C@@]4(C/C=C(/C)C(=O)O)C5=O)C3=O)C=CC(C)(C)O2,-80.8% (active)
11,COC1=CC(=O)OC(CCc2ccc3c(c2)OCO3)C1 (centres undefined),95.9%
12,CC[C@]12C=CCN3CC[C@@]4(c5ccc(OC)cc5N(C)[C@H]4[C@@](O)(C(=O)OC)[C@@H]1OC(=O)CCCC[P+](c1ccccc1)(c1ccccc1)c1ccccc1)[C@@H]32,-63.9% (active)
13,COc1ccc(/C=C(\C)[N+](=O)[O-])cc1OC,-77.3% (active)
14,O=C(CC1(O)C(=O)Nc2ccc(Cl)cc21)c1ccc(C(=O)NCC2CCC3(CC2)OOC2(CCCCC2)OO3)cc1 (centres undefined),18%
